± gives the standard deviation of the averaged measurements.
system: SUM149; assay: percent difference in area under dose-response curve of relative cell number, RPMI vs HPLM; higher = drug relatively more effective in HPLM than RPMI (negative = less effective in HPLM); details: treatment time: 72 h; dose range: 10-point, 1 nM to 20 µM; media compared: RPMI vs HPLM

Structure (SMILES)	percent difference in area under dose-response curve [%]
CC(C)c1onc(-c2c(Cl)cccc2Cl)c1COc1ccc(/C=C/c2cccc(C(=O)O)c2)c(Cl)c1	7.59
CCCCCCCCCCCCC/C=C/[C@@H](O)[C@H](CO)N(C)C [N_N_Dimethylsphingosine]	6.06
CN(NC(=O)CC(=O)NN(C)C(=S)c1ccccc1)C(=S)c1ccccc1 [Elesclomol]	-21.3 ± 1.7
CCOC(=O)c1[nH]c2cc(Cl)ccc2c1C(C(=O)NC(C)(C)C)N(C=O)Cc1ccc(Cl)cc1 (centres undefined)	0.502
CNc1nc(-c2ccc3c(N)n[nH]c3c2)cc(N2C[C@@H](C(=O)NC3CCCCC3)CC[C@H]2C)n1	-4.83
C[C@@H]1CN(CC(=O)Nc2ccc3c(c2)Cc2cccc(-c4cc(=O)cc(N5CCOCC5)o4)c2S3)C[C@H](C)O1	-5.04
Nc1nc(=S)c2[nH]cnc2[nH]1 [6_Thioguanine]	-37.9
CN(C)C/C=C/C(=O)Nc1cc2c(Nc3ccc(F)c(Cl)c3)ncnc2cc1O[C@H]1CCOC1 [Afatinib]	2.93
CN1CCCN(C(=O)c2cccc(-c3ccc(/C=C4/C(=O)Nc5ccc(Cl)cc54)o3)c2)CC1	-26.8
N[C@H](C(=O)O)[C@@H]1CC(Cl)=NO1 [Acivicin]	9.22
Cc1ccc(Nc2nccc(N(C)c3ccc4c(C)n(C)nc4c3)n2)cc1S(N)(=O)=O [Pazopanib]	5.29
O=C(O)c1ccc2c(c1)nc(Nc1cccc(Cl)c1)c1ccncc12	0.753
Nc1ccccc1NC(=O)c1ccc(CNC(=O)OCc2cccnc2)cc1 [Entinostat]	-2.21
COc1cc([C@@H]2c3cc4c(cc3[C@@H](O[C@@H]3O[C@@H]5CO[C@@H](c6cccs6)O[C@H]5[C@H](O)[C@H]3O)[C@H]3COC(=O)[C@H]23)OCO4)cc(OC)c1O [Teniposide]	-42.7

From the supplement of paper PMC11383364
